Assay results from PubChem BioAssay (NCI).
About 83,000 compounds went through this panel and 20% of them were active in at least one assay; those are over-represented in the sample as a whole.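 Single-concentration screen, 48 h exposure, 96-well plates. Endpoint: percent growth. Below 10 = active.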 Active and inactive are the calls of the source.

The compounds below were run on 786-0 renal (assay: NCI-60 one-dose screen, 48 h (100 = growth as untreated, 0 = no growth, -100 = all killed)). Conditions: 10 µM unless noted.
For `O=C1CC(c2ccc(O)c(O)c2)Oc2cc(O)c([C@@H]3O[C@H](CO)[C@@H](O)[C@H](O)[C@H]3O)c(O)c21` (stereo partly drawn), the growth was 99.5% (inactive). In the case of `O=C(NCc1ccccc1)c1ccc2c(c1)NC(=O)[C@@H]1CCCN21`, the growth is reported as 95.9% (inactive). With `CCc1ccc(OCc2ccccc2C(=O)Nc2ccc3nc(C)cc(N)c3c2)cc1` the growth was -88.9% (active). With `CSc1cccc(NC(=O)Nc2nc3c(C)cccc3s2)c1` the growth was 96.2% (inactive). For `COC(=O)[C@]1(C)CCC[C@]2(C)[C@H]3C[C@H]4C(C(C)C)=C[C@]3(CC[C@H]21)[C@@H]1C(=O)N(CCC#N)C(=O)[C@@H]14`, the growth was 99.7% (inactive). For `CC1=C(CCCOC(=O)NCCCl)C2=C(C)C3(CC3)[C@@](C)(O)C(=O)C2=C1`, the growth was 11.6% (inactive). With `COc1ccc2[nH]c(-c3ccccc3)c(C=C(C#N)C#N)c2c1` the growth was 33.9% (inactive). `Cc1nn(-c2ccc(-c3ccc(OC(F)(F)F)cc3)cc2)c2nc(-c3ccccc3)nc(N)c12` was tested, and the growth was 93.8% (inactive). With `O=S(=O)(O)c1ccc(N=NSc2ccc3ccccc3c2)cc1` the growth was 102% (inactive). With `O=c1c2ccccc2n(CC(O)CN2CCCC2)c2c(Br)cccc12` (stereo not drawn) the growth was 98.8% (inactive). `CS(=O)(=O)O[C@@H]1C(=O)N(c2cc3c4ccccc4ccc3c3ccccc23)[C@H]1c1ccc(F)cn1` was tested, and the growth was 26.2% (inactive). With `CC(C)(C)c1nn(-c2ccccc2)c2c1COCN2Cc1ccc(Cl)cc1` the growth was 90% (inactive). With `Cc1cc(NC(=O)CNc2nc(Oc3ccc(F)cc3)nc(-c3ccc(F)cc3)n2)ccc1Cl` the growth was 99.5% (inactive). With `CC(=O)c1cc2c(N)c(C(=O)Nc3ccccn3)sc2nc1C` the growth was 88.2% (inactive). With `CCOC(=O)c1sc(/N=C2\NC(=O)/C(=C/c3ccc(N4CCN(C)CC4)cc3)S2)nc1C` the growth was 87% (inactive). With `O=C(/C(=C/c1ccc([N+](=O)[O-])cc1)SCc1ccc(F)cc1)c1ccc(Cl)cc1` the growth was 82.5% (inactive). `Cc1cnc(-c2ccc(-c3ccc(NC(=O)Nc4c(F)cc(F)cc4F)cc3F)c3c2C(=O)NC3)[nH]1` was tested, and the growth was 23.1% (inactive). With `COc1ccc(Nc2cc(NC(=O)CNc3cc(OC)c(Cl)c(OC)c3Cl)ncn2)cc1` the growth was 88.1% (inactive). In the case of `Nc1n[nH]c2cccc(C#Cc3cccc(NC(=O)c4cc(N5CCOCC5)cc(C(F)(F)F)c4)c3)c12`, the growth is reported as 57.7% (inactive). For `CC(C)(C)CC(C)(C)Cc1ccc(OCCOCC[N+](C)(C)Cc2ccccc2)cc1`, the growth was 44.5% (inactive). `CCOCc1cc(C(C)(C)C)ccc1O` was tested, and the growth was 97.6% (inactive). `C=C1C(=O)O[C@H]2[C@H]1CC/C(COC(=O)Nc1nc3ccccc3[nH]1)=C\CC[C@@]1(C)O[C@@H]21` was tested, and the growth was 80% (inactive). In the case of `C=C(C)[C@@H]1CC[C@]2(C(=O)n3ccnc3)CC[C@]3(C)[C@H](CC[C@@H]4[C@@]5(C)CCCNC(C)(C)[C@@H]5CC[C@]43C)[C@@H]12`, the growth is reported as 29.9% (inactive). `C=C(C)[C@@H]1CC[C@]2(C(=O)O)CC[C@]3(C)[C@H](CC[C@@H]4[C@@]5(C)C[C@@H](CC#Cc6ccccc6C)C(=O)C(C)(C)[C@@H]5CC[C@]43C)[C@@H]12` was tested, and the growth was 34.4% (inactive). For `Clc1ccc2c(NCCCNC3CCCCC3)ccnc2c1`, the growth was 68.5% (inactive). In the case of `CN(C)C(CNc1oc(-c2cccc3ccccc23)nc1C#N)c1ccco1` (stereo not drawn), the growth is reported as 90.1% (inactive). With `c1cc(CNC23CC4CC(CC(C4)C2)C3)cc(C[N+](Cc2cccc(CNC34CC5CC(CC(C5)C3)C4)c2)(Cc2cccc(CNC34CC5CC(CC(C5)C3)C4)c2)Cc2cccc(CNC34CC5CC(CC(C5)C3)C4)c2)c1` (stereo not drawn) the growth was 18.3% [42 µM] (inactive). In the case of `O=C1CCc2ccccc2N1`, the growth is reported as 101% (inactive). In the case of `Cc1cnc(SCc2ccc(Cl)cc2Cl)nc1Nc1ccc(Cl)c(Cl)c1`, the growth is reported as 92.3% (inactive). With `COc1cc(C2=NN(C(C)=O)C(c3cccc(Nc4ccnc5cc(C(F)(F)F)ccc45)c3)C2)cc(OC)c1OC` (stereo not drawn) the growth was 58.8% (inactive). In the case of `CCOC(=O)c1c(-c2ccc(O)cc2)c(C#N)c2c(C#N)c(N)nn2c1N`, the growth is reported as 93% (inactive). With `CN(C)CCCn1c2c(c3cc(-c4ccco4)ccc3c1=O)C(=O)c1ccccc1-2` the growth was 69.2% (inactive). For `Nc1cc(N)c(S(=O)(=O)O)cc1N=Nc1cc([N+](=O)[O-])ccc1O`, the growth was 110% (inactive). `COc1cc(/C=N/Nc2nc(-c3ccc(F)cc3)c(C#N)c(N3CCOCC3)n2)ccc1O` was tested, and the growth was 82% (inactive). In the case of `COc1cc(-c2csc(NC(=O)Nc3ccc(Cl)cc3)n2)cc(OC)c1OC`, the growth is reported as 47.5% (inactive). For `N#CCNc1ccc(C(=O)O)cc1`, the growth was 104% (inactive). `CCOC(=O)c1ccc(Nc2ncnc3ccc(NC(=O)c4ccccc4)cc23)cc1` was tested, and the growth was 86.8% (inactive). In the case of `COC(=O)/C=C/c1cc(OC(C)=O)c2c(c1)C(C(=O)OC)C(c1ccc(OC(C)=O)c(OC(C)=O)c1)O2` (stereo not drawn), the growth is reported as 19.8% (inactive).
